Measurements as given in the supplement of paper PMC6555819.

Experiments:
Assay in all cases: PBM binding z-score (relative to random genomic background probes); higher = stronger binding; sequences stand for … in GC…GCGATTGACAGCGTAGAATGAAGG
[1] = system: FXR:RXRa (NR concentration 270 nM, RXRa partner concentration 90 nM)
In short: (§1)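 Each nuclear receptor dimer, without ligand, was incubated for 1 h on custom Agilent 4×180K protein-binding microarrays. Binding was detected with antibodies against each partner (one per run), and scanned fluorescence was regression-normalized. The binding z-scores are referenced to random human genomic background probes.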

[2] = system: LXRa:RXRa (NR concentration 270 nM, RXRa partner concentration 90 nM)
In short: as §1

[3] = system: LXRa homodimer (NR concentration 270 nM)
In short: as §1

[4] = system: LXRb:RXRa (NR concentration 270 nM, RXRa partner concentration 90 nM)
In short: as §1

[5] = system: LXRb homodimer (NR concentration 270 nM)
In short: as §1

[6] = system: PPARa:RXRa (NR concentration 270 nM, RXRa partner concentration 90 nM)
In short: as §1

[7] = system: PPARg:RXRa (NR concentration 180 nM, RXRa partner concentration 90 nM)
In short: as §1

[8] = system: PPARg:RXRa 270nM:90nM, anti-RXR (NR concentration 270 nM, RXRa partner concentration 90 nM)
In short: as §1

[9] = system: PPARg:RXRa 30nM:10nM, anti-RXR (NR concentration 30 nM, RXRa partner concentration 10 nM)
In short: as §1

[10] = system: PPARg:RXRa 90nM:30nM, anti-RXR (NR concentration 90 nM, RXRa partner concentration 30 nM)
In short: as §1

Q: CCTTACGGGTCACGAGGTTATACCACGACGAGCG was tested. Which PBM binding z-score [1] did it give?
A: Its PBM binding z-score is 6.99.

Q: What about the PBM binding z-score [2] of the same sequence?
A: Its PBM binding z-score is 4.85.

Q: And the PBM binding z-score [3]?
A: Its PBM binding z-score is 0.42.

Q: What about the PBM binding z-score [4] of the same sequence?
A: The PBM binding z-score was 4.37.

Q: And the PBM binding z-score [5]?
A: The PBM binding z-score was -0.0941.

Q: What about the PBM binding z-score [6] of the same sequence?
A: The PBM binding z-score was 6.07.

Q: And the PBM binding z-score [7]?
A: Its PBM binding z-score is 6.94.

Q: What about the PBM binding z-score [8] of the same sequence?
A: The PBM binding z-score was 6.43.

Q: And the PBM binding z-score [9]?
A: The PBM binding z-score was 3.65.

Q: And the PBM binding z-score [10]?
A: The PBM binding z-score was 5.65.

Q: CGAACTAGGTCATTGACAGGACAGTCAATAGTAA was tested. Which PBM binding z-score [1] did it give?
A: The PBM binding z-score was 4.28.

Q: And the PBM binding z-score [2]?
A: Its PBM binding z-score is 3.15.

Q: What about the PBM binding z-score [3] of the same sequence?
A: The PBM binding z-score was 0.489.

Q: What about the PBM binding z-score [4] of the same sequence?
A: The PBM binding z-score was 2.19.

Q: What about the PBM binding z-score [5] of the same sequence?
A: Its PBM binding z-score is 0.17.

Q: And the PBM binding z-score [6]?
A: Its PBM binding z-score is 4.74.

Q: And the PBM binding z-score [7]?
A: The PBM binding z-score was 7.38.

Q: And the PBM binding z-score [8]?
A: Its PBM binding z-score is 6.08.

Q: And the PBM binding z-score [9]?
A: The PBM binding z-score was 3.32.

Q: What about the PBM binding z-score [10] of the same sequence?
A: Its PBM binding z-score is 5.75.

Q: With CGAACTAGGGCATTGACAGGACAGTGAATAGTAA as the sequence, how does the PBM binding z-score [1] read?
A: The PBM binding z-score was 0.151.

Q: What about the PBM binding z-score [2] of the same sequence?
A: Its PBM binding z-score is 0.0251.

Q: What about the PBM binding z-score [3] of the same sequence?
A: The PBM binding z-score was 0.031.

Q: What about the PBM binding z-score [4] of the same sequence?
A: Its PBM binding z-score is -0.0451.

Q: And the PBM binding z-score [5]?
A: Its PBM binding z-score is -0.654.

Q: And the PBM binding z-score [6]?
A: Its PBM binding z-score is 2.23.

Q: What about the PBM binding z-score [7] of the same sequence?
A: The PBM binding z-score was 3.32.

Q: What about the PBM binding z-score [8] of the same sequence?
A: The PBM binding z-score was 2.68.

Q: What about the PBM binding z-score [9] of the same sequence?
A: The PBM binding z-score was 0.522.

Q: And the PBM binding z-score [10]?
A: The PBM binding z-score was 1.83.

Q: What does the source list for TCATATAGGTAAAGGTGAAAGCCGAACGATATGA?
A: PBM binding z-score [1]: 0.132; PBM binding z-score [2]: 1.05; PBM binding z-score [3]: -0.406; PBM binding z-score [4]: 1.09; PBM binding z-score [5]: -0.488; PBM binding z-score [6]: 3.13; PBM binding z-score [7]: 3.82; PBM binding z-score [8]: 4.43; PBM binding z-score [9]: 4.34; PBM binding z-score [10]: 4.51

Q: With AGAACGAGGGCACGCTGAGTCGATAGCAGAGTAG as the sequence, how does the PBM binding z-score [1] read?
A: Its PBM binding z-score is 0.534.

Q: And the PBM binding z-score [2]?
A: The PBM binding z-score was 0.569.

Q: And the PBM binding z-score [3]?
A: Its PBM binding z-score is -0.415.

Q: And the PBM binding z-score [4]?
A: The PBM binding z-score was -0.0914.

Q: And the PBM binding z-score [5]?
A: Its PBM binding z-score is -1.26.

Q: What about the PBM binding z-score [6] of the same sequence?
A: Its PBM binding z-score is 1.98.

Q: What about the PBM binding z-score [7] of the same sequence?
A: Its PBM binding z-score is 2.05.

Q: What about the PBM binding z-score [8] of the same sequence?
A: Its PBM binding z-score is 1.66.

Q: What about the PBM binding z-score [9] of the same sequence?
A: The PBM binding z-score was 0.0721.

Q: What about the PBM binding z-score [10] of the same sequence?
A: The PBM binding z-score was 0.871.

Q: How did the PBM binding z-score [1] turn out when ATCGAAAGGTCGACGAGCTGAGTATACACCGTTT was run?
A: The PBM binding z-score was 4.14.

Q: And the PBM binding z-score [2]?
A: Its PBM binding z-score is 3.16.

Q: And the PBM binding z-score [3]?
A: The PBM binding z-score was 0.028.

Q: What about the PBM binding z-score [4] of the same sequence?
A: The PBM binding z-score was 2.59.

Q: And the PBM binding z-score [5]?
A: The PBM binding z-score was 0.389.

Q: And the PBM binding z-score [6]?
A: The PBM binding z-score was 4.22.

Q: What about the PBM binding z-score [7] of the same sequence?
A: Its PBM binding z-score is 2.33.

Q: And the PBM binding z-score [8]?
A: Its PBM binding z-score is 2.87.

Q: What about the PBM binding z-score [9] of the same sequence?
A: Its PBM binding z-score is 1.17.

Q: What about the PBM binding z-score [10] of the same sequence?
A: Its PBM binding z-score is 1.72.

Q: Which results are given for CCTACTGGGCCACGAAAGGTCATAGATTCAGTGA?
A: PBM binding z-score [1]: 3.74; PBM binding z-score [2]: 5.02; PBM binding z-score [3]: 4.02; PBM binding z-score [4]: 4.2; PBM binding z-score [5]: 0.194; PBM binding z-score [6]: 4.78; PBM binding z-score [7]: 4.68; PBM binding z-score [8]: 4.98; PBM binding z-score [9]: 2.28; PBM binding z-score [10]: 4.2

Q: Which PBM binding z-score [1] does the source give for CTACCCAGGTGAACAAGGTCGTTGATTACTATTC here?
A: The PBM binding z-score was 0.858.

Q: And the PBM binding z-score [2]?
A: Its PBM binding z-score is 0.806.

Q: And the PBM binding z-score [3]?
A: The PBM binding z-score was 0.13.

Q: What about the PBM binding z-score [4] of the same sequence?
A: Its PBM binding z-score is 1.4.

Q: What about the PBM binding z-score [5] of the same sequence?
A: Its PBM binding z-score is -0.485.

Q: And the PBM binding z-score [6]?
A: The PBM binding z-score was 1.99.

Q: And the PBM binding z-score [7]?
A: The PBM binding z-score was 0.957.

Q: What about the PBM binding z-score [8] of the same sequence?
A: Its PBM binding z-score is 0.672.

Q: And the PBM binding z-score [9]?
A: The PBM binding z-score was 0.076.

Q: And the PBM binding z-score [10]?
A: The PBM binding z-score was 0.194.

Q: For AATACAGGGTCAACGTAGGCCAGAGTACGCACAG, which PBM binding z-score [1] is on record?
A: The PBM binding z-score was 7.15.

Q: And the PBM binding z-score [2]?
A: The PBM binding z-score was 6.18.

Q: And the PBM binding z-score [3]?
A: Its PBM binding z-score is 1.92.

Q: What about the PBM binding z-score [4] of the same sequence?
A: The PBM binding z-score was 4.41.

Q: What about the PBM binding z-score [5] of the same sequence?
A: Its PBM binding z-score is 1.47.

Q: What about the PBM binding z-score [6] of the same sequence?
A: The PBM binding z-score was 5.88.

Q: What about the PBM binding z-score [7] of the same sequence?
A: The PBM binding z-score was 6.89.

Q: What about the PBM binding z-score [8] of the same sequence?
A: Its PBM binding z-score is 6.32.

Q: What about the PBM binding z-score [9] of the same sequence?
A: Its PBM binding z-score is 2.82.

Q: And the PBM binding z-score [10]?
A: Its PBM binding z-score is 4.85.

Q: Which results are given for CTCGAAAGGTCGGTTGGGGTGAGTATACGGATAA?
A: PBM binding z-score [1]: 3.34; PBM binding z-score [2]: 2.38; PBM binding z-score [3]: 0.622; PBM binding z-score [4]: 2.86; PBM binding z-score [5]: 1.41; PBM binding z-score [6]: 3.38; PBM binding z-score [7]: 0.807; PBM binding z-score [8]: 1.47; PBM binding z-score [9]: 0.13; PBM binding z-score [10]: 0.958

Q: Which PBM binding z-score [1] does the source give for TCTCGGAGGACATGAAGGTCAGAGCTTTCCAGAG here?
A: The PBM binding z-score was 0.472.

Q: And the PBM binding z-score [2]?
A: Its PBM binding z-score is 1.08.

Q: What about the PBM binding z-score [3] of the same sequence?
A: Its PBM binding z-score is 0.0663.

Q: And the PBM binding z-score [4]?
A: The PBM binding z-score was 1.15.

Q: And the PBM binding z-score [5]?
A: Its PBM binding z-score is -0.779.

Q: And the PBM binding z-score [6]?
A: The PBM binding z-score was 1.77.

Q: What about the PBM binding z-score [7] of the same sequence?
A: The PBM binding z-score was 0.175.

Q: And the PBM binding z-score [8]?
A: Its PBM binding z-score is 1.63.

Q: And the PBM binding z-score [9]?
A: Its PBM binding z-score is 2.55.

Q: What about the PBM binding z-score [10] of the same sequence?
A: Its PBM binding z-score is 1.8.
